Test results reported in ChEMBL document CHEMBL3433997, “St. Jude Leishmania screening dataset” (2016).

Target: Solute carrier family 2, facilitated glucose transporter member 1 (Homo sapiens) (UniProt P11166)
Assay: ST_JUDE_LEISH: Cytotoxicity at 2uM final concentration against transgenic Leishmania Mexicana promastigotes LmGLUT1 that are glucose transport deficient and complemented with the human glucose transporter GLUT1. Activity is measured by DNA content using SYBR green in vitro
Assay type: functional

Solute carrier family 2, facilitated glucose transporter member 1 (Homo sapiens), sequence (P11166 whole entry): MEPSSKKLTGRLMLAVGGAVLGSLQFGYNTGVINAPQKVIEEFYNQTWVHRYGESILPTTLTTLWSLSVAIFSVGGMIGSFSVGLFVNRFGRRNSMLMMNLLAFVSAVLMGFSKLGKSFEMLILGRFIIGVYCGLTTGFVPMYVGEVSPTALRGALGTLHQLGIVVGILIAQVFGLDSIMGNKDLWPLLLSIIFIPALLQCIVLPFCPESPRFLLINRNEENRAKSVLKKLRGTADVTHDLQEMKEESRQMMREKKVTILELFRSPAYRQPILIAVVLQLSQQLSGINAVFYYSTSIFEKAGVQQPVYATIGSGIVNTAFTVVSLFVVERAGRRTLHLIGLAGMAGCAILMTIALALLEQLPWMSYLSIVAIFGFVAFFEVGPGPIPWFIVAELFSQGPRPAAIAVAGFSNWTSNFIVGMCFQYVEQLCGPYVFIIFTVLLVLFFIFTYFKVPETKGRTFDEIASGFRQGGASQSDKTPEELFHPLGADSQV

Row | SMILES | inhibition [%]
1 | O=C(CCc1c[nH]cn1)Nc1cccc(-c2ccc(-c3nc4ccccc4[nH]3)s2)c1 | 2.18
2 | Fc1ccc(NC(S)=NN=Cc2ccccn2)cc1 | 4.22
3 | COc1ccc(C=NNc2nc(O)cc(-c3ccccc3)n2)cc1OC | 1.33
4 | NC1=NC(c2ccccc2)(c2ccccc2)C(=O)N1CCCCc1ccccn1 | -0.54
5 | O=C(Nc1ccsc1)Nc1cccc(-c2ccc(-c3nc4cc(C(F)(F)F)ccc4[nH]3)cc2)c1 | 6.66
6 | COc1ccc(C2CCN(CCN3CCC(NC(=O)c4ccc(-c5cccc(C(F)(F)F)c5C(F)(F)F)cc4)CC3)CC2)c(OC)c1 | 0.36
7 | CC1(C)N=C(N)N=C(NOCc2ccc(Cl)c(Cl)c2)N1 | 1.06
8 | CC(C)(C)c1ccc(NC(=O)Nc2ccc(Cn3ncc(N4CCCNCC4)c(Cl)c3=O)cc2)cc1 | 6.36
9 | NC(=O)c1cccc(C(=O)Nc2cccc(-c3csc(-c4nc5ccccc5[nH]4)c3)c2)c1 | 2.68
10 | COc1cc(Cc2cnc(N)nc2N)cc(OCCCCCCN2C(=O)c3ccccc3C2=O)c1OC | 7.29
11 | COc1ccc2nccc([C@@H](O)CN3CCC(NCc4cnc5c(c4)NC(=O)CS5)C(F)C3)c2c1 (stereo not given in full) | -0.32
12 | O=C(Nc1ccc2[nH]c(-c3ccccc3)nc2c1)c1cc(-c2ccc3c(c2)OCCO3)n[nH]1 | 12.2
13 | CC1(C)NC(N)=NC(=N)N1OCc1nc(N)nc(Nc2ccccc2)n1 | 5.43
14 | Brc1ccsc1-c1nc(NCCC(c2ccccc2)c2ccccc2)no1 | -0.74
15 | O=C(Nc1cccc(C(F)(F)F)c1)NC1CCN(c2ccnc3cc(Cl)ccc23)C1 (stereo not given) | -0.97
16 | COc1ccc2ncc(Cl)c(CCN3CCC(NCc4ccc5c(n4)NC(=O)CO5)CC3)c2c1 | 7.95
17 | Clc1cccc(C=NN=c2cc[nH]c3ccccc23)c1 | 1.39
18 | CCN(CC)CCCNc1ncc2c(-c3ccc(NC(=O)Nc4cc(C(F)(F)F)ccc4F)cc3)nn(C)c2n1 | 4.51
19 | Cn1c(NC(=O)CCCCCNC(=O)c2ccc(O)c(-c3ccc(Cl)c(Cl)c3)c2)nc2ccccc21 | 1.81
20 | Cc1cc(-c2cccc(CNC3CCN(C)CC3)c2)ccc1S(=O)(=O)NCCc1ccccn1 | 0.29

Row | SMILES | inhibition [%]
21 | CCN(CC)CCN1C(=O)c2oc3ccc(F)cc3c(=O)c2C1c1cccc(Cl)c1 (stereo not given) | -2.07
22 | CC(C)C[C@H](NC(=O)c1cc2cc(OCCN3CCNCC3)ccc2o1)C(=O)NC1CC[C@@H](C)N(C(=O)Nc2ccc(Cl)cc2)CC1=O (stereo not given in full) | 3.2
23 | CCOc1cc(Cc2cnc(N)nc2N)ccc1OC | 0.52
24 | COCCOc1ccc(C(F)(F)F)cc1NC(=O)Cc1c(F)cccc1Cl | 11.3
25 | N=C(N)c1cc(Cl)cc(NC(=O)Nc2cc(Cl)cc(C(=N)N)c2)c1 | 2.37
26 | CN(C)C(S)=NN=Cc1cccc(O)c1O | 6.64
27 | OCCNc1nc(Nc2cccc(O)c2)nc2ccccc12 | 4.65
28 | CN(c1ccc(F)cc1)S(=O)(=O)c1ccc(Cl)c(C(=O)Nc2cccc(C#N)c2)c1 | 4.24
29 | c1ccc2c(CNCCCCCCNCc3c(OCC4CC4)ccc4ccccc34)c(OCC3CC3)ccc2c1 | 51.5
30 | O=C(Nc1ccccc1-c1ccccc1)C1CCCN1C(=O)Nc1ccc(Cl)cc1 (stereo not given) | -0.38
31 | CCN(CC)CCN(CCCc1ccc(-c2ccc(C(F)(F)F)cc2)cc1)C(=O)Cn1c(CCc2cccc(F)c2F)nc(=O)c2ccccc21 | 2.87
32 | CCOc1cc(Cc2cnc(N)nc2N)cc(OCC)c1OCC | 4.33
33 | CCOc1ccc(Cc2c(C)nc3nc(N)nc(N)c3c2C)cc1 | 29.1
34 | N#Cc1ccc(-c2ccc(C(=O)NCCCCN3CC=C(c4ccc5c(c4OCC4CC4)CCCC5)CC3)cc2)cc1 | 0.36
35 | COc1ccc(S(=O)(=O)NC2CCN(c3ccnc4cc(Cl)ccc34)C2)cc1 (stereo not given) | 4.03
36 | NC(=O)C1Cc2ccccc2CN1CC(=O)Nc1ccccc1Sc1ccccc1 (stereo not given) | 2.73
37 | FC(F)(F)COc1ccc(CNCCCCCCNCc2ccc(OCC(F)(F)F)c3ccccc23)c2ccccc12 | 113
38 | CC(C)c1ccc(C(NC(=O)C2CCCCC2)c2ccc3cccnc3c2O)cc1 (stereo not given) | -0.43
39 | CCOC(=O)c1ccc(NC(=O)Nc2ccc(-c3ccc(-c4nc5ccccc5[nH]4)cc3)cc2)cc1 | 3.64
40 | CNC(=O)c1cncc(/C=C/c2ccccc2S(N)(=O)=O)c1 | -0.22
